PubChem BioAssay (NCI)
Compounds without any hit were thinned out: in the full panel of roughly 79,000, 15% have a hit. Cut-off read from the data, not from the text of the source: active = growth inhibition above about 70%; inactive = the rest.

Tests used:
[1] = NCI Yeast Anticancer Drug Screen. Data for the rad50 strain (AID 155);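 note: 0% = growth of vehicle-only cultures of the same strain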; conditions: S. cerevisiae rad50 strain growth inhibition; at 50.0 µM; stronger effect = higher value
Method in brief: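 Compounds were tested on a yeast strain with an engineered DNA damage repair alteration; the reported value is growth inhibition normalised to vehicle treatment.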

[2] = NCI Yeast Anticancer Drug Screen. Data for the mec2-1 strain (AID 157); conditions: S. cerevisiae mec2-1 strain, at 50.0 µM, stronger effect = higher value
Method in brief: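 Growth inhibition is read against vehicle-treated controls after compound exposure of the mec2-1 yeast strain, which is defective in DNA damage repair or cell cycle control.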

[3] = NCI Yeast Anticancer Drug Screen. Data for the mlh1 rad18 strain (AID 175); conditions: S. cerevisiae mlh1 rad18 strain growth inhibition; at 50.0 µM; stronger effect = higher value
Method in brief: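 Cells of a genetically altered yeast strain, deficient in DNA damage repair, were treated with compound. Their growth was then compared with that of vehicle-treated cultures to give inhibition.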

Measured: growth inhibition

CCCCCCC(C/C=C\CCCCCCCC(=O)OC)OC(C)=O (centres undefined)
inactive: [1] -10.2% | [2] -16.7% | [3] -4.5%

CS(=O)(=O)c1ccc(NN)c(S(C)(=O)=O)c1
inactive: [1] -9.4% | [2] -10.3% | [3] 11.8%

Cc1n[nH]c(=O)n(/N=C\c2c[nH]c3ccccc23)c1=O
inactive: [1] 0.2% | [2] -4.55% | [3] -1.55%

O=C(O)/C=C/C(=O)Nc1cc(Cl)c(Cl)cc1Cl
inactive: [1] -11.3% | [2] -3.25% | [3] -10.9%

Cc1ccc(Cl)cc1NCN1C(=O)c2ccccc2C1=O
inactive: [1] 1.35% | [2] -2.4% | [3] 11.1%

O=C1OC(c2ccc(Cl)cc2)=N/C1=C\c1ccccc1
inactive: [1] -4.85% | [2] -5.5% | [3] -6.65%

CSc1sc2cc([N+](=O)[O-])ccc2[n+]1C
inactive: [1] -0.4% | [2] -7.6% | [3] 55.4%

O=C(CCCCCCCCCCBr)OCc1ccccc1
inactive: [1] -34.2% | [2] -40% | [3] 5.9%

Oc1cc(Br)ccc1C=Nc1ccc(N2CCCCC2)cc1
inactive: [1] 25.4% | [2] 10.5% | [3] 17.8%

CC1=NN(c2ccccc2)C(=O)C1CCC#N (centres undefined)
inactive: [1] 10.6% | [2] -12.9% | [3] 31.4%

N#[N+]c1c(O)cc(S(=O)(=O)O)c2ccccc12
inactive: [1] -21.6% | [2] -8.45% | [3] -10.4%

COc1cc(/C=N/N2C(=O)c3ccccc3C2=O)ccc1O
inactive: [1] 26.8% | [2] 8.1% | [3] 25.9%

Oc1ccccc1C=Nc1ccccc1C(F)(F)F
inactive: [1] -7.3% | [2] -19.9% | [3] 25.2%

OC1CCC2CN3CCc4c([nH]c5ccccc45)C3CC2C1 (centres undefined)
inactive: [1] 23.6% | [2] -9.5% | [3] 27.8%

CC(=O)NCc1cc(CNC(C)=O)c(C)cc1C
inactive: [1] -17.5% | [2] -13.7% | [3] -23.6%

CCOC(=O)C(=Cc1c[nH]c2ccc(Br)cc12)C(=O)OCC
inactive: [1] -17.5% | [2] -22.9% | [3] -5.15%

CCCCCCCCCCCCOc1ccccc1C=O
inactive: [1] 1.5% | [2] -29.8% | [3] -17.4%

CCCCCCCC/C=C\CCCCCCCCOC(N)=O
inactive: [1] -30.7% | [2] -26.8% | [3] -17.1%

Cc1ccc(S(=O)(=O)NCN2C(=O)c3ccccc3C2=O)cc1
inactive: [1] -3.75% | [2] -3.85% | [3] 1.55%

COc1ccc(NC(=S)N(C)C)cc1
inactive: [1] 19.5% | [2] -11% | [3] 3.1%

COc1ccc(-c2cc(=O)c3c(ccc4ccccc43)o2)cc1
inactive: [1] 21.6% | [2] 3.4% | [3] 7%

Cc1ccc(N2CCOC2=O)cc1N1CCOC1=O
inactive: [1] -8.3% | [2] -32.6% | [3] -10.7%

COc1cc(C(=O)N/N=C/c2ccc(N(C)C)cc2)cc(OC)c1OC
inactive: [1] -32.2% | [2] -45.2% | [3] -20.8%

COc1ccc(C(C#N)N2CCCC2)cc1 (centres undefined)
inactive: [1] -21.9% | [2] -37.9% | [3] -9.75%

CCCCCCCCCCCCCCCc1cc(=S)n(C)c2ccc(C)cc12
inactive: [1] 25.1% | [2] -13.5% | [3] 16.1%

C(=C/c1ccc(/C=C/c2ccccc2)cc1)/c1ccccc1
inactive: [1] -22.1% | [2] -13.9% | [3] -26.8%

N#C/C(=C/c1c(O)ccc2ccccc12)C(N)=O
inactive: [1] 33.7% | [2] 18.4% | [3] 60.9%

COc1cc(-c2cc(=O)c3c(O)cc(O)cc3o2)cc(OC)c1OC
inactive: [1] -8.15% | [2] -10.7% | [3] 40%

CC12CC3CC(C(Cl)C(=O)O)(C1)CC(C(Cl)C(=O)O)(C3)C2 (centres undefined)
inactive: [1] 52.1% | [2] 14.5% | [3] 46.6%

Nc1ccccc1SC1CC(=O)N(c2cccc3ccccc23)C1=O (centres undefined)
inactive: [1] -19.6% | [2] -7.6% | [3] -12.8%

Nc1ccc(I)cc1Cl
inactive: [1] 15.8% | [2] 4.5% | [3] 24.4%

COc1cc(/C=N/n2cnnc2)cc(OC)c1OC
inactive: [1] -8.35% | [2] 5.45% | [3] -13.7%

CCCCCCCCCCCC(O)CCCCC (centres undefined)
inactive: [1] -15% | [2] -48.4% | [3] -38.9%

N/C(Cc1ccc(N)cc1)=N\O
inactive: [1] -17.4% | [2] -13.6% | [3] -13.8%

Nc1ccc2[nH]c(-c3ccccc3)cc(=O)c2c1
inactive: [1] -38% | [2] -33.8% | [3] -15.9%

Nc1ccccc1CCc1ccccc1N
inactive: [1] 18.2% | [2] -10.1% | [3] 12.4%

Cc1ccc(CNc2cc(C)ccn2)cc1
inactive: [1] 42.9% | [2] 23.9% | [3] 26.9%

Cc1ccc(S(=O)(=O)N2CCC(O)(c3ccccc3)CC2)cc1
inactive: [1] -3.05% | [2] -36.3% | [3] -2.7%

C=CN1C(=O)N(C=C)C(C)(CC(C)C)C1=O (centres undefined)
inactive: [1] 3.6% | [2] -5.55% | [3] 15.8%

Nc1ccc(Nc2nc3ccccc3s2)c(O)c1
inactive: [1] 22.6% | [2] 2.15% | [3] 24.6%

CCN(CC)CCCOC(=O)N(Cc1ccc(Cl)cc1)C1CC1
inactive: [1] 51.2% | [2] 12.8% | [3] 46.6%

Cc1ccc(NCN2C(=O)c3ccccc3C2=O)cc1Cl
inactive: [1] 20.1% | [2] -5.55% | [3] 28.3%

O=C(O)c1cc(N=Nc2ccccc2)ccc1O
inactive: [1] -19.1% | [2] -12.7% | [3] -23.8%

O=C1c2ccccc2C(=O)N1/N=C/c1cc(Br)ccc1O
inactive: [1] 22.2% | [2] -4.35% | [3] 10.4%

CCCCCCC(=O)C(CCCC)(C(=O)OCC)C(=O)OCC
inactive: [1] 0.4% | [2] -9.4% | [3] 7.35%

Cc1ccc(N2C(=O)CC(Sc3ccccc3N)C2=O)cc1 (centres undefined)
inactive: [1] -8.75% | [2] -17.4% | [3] -9.3%

c1ccc(-c2nc3ccc4ccccc4c3nc2-c2ccccc2)cc1
inactive: [1] -8.85% | [2] -35.2% | [3] 1.85%

Cn1/c(=N/Sc2nnnn2-c2ccccc2)sc2ccccc21
inactive: [1] 13.6% | [2] -13.9% | [3] 29.9%
